Experimental data: ChEMBL document CHEMBL3988442, “University of Dundee, Small-Polar-MMV Screening Library” (2021)
For some assays here: Potency and affinity values are given separately.

How the values were obtained:
Design in all cases: scale not given: direction of the effect not stated beside the values
[1] = biological target: Protein translocase subunit SecA (Escherichia coli (strain K12)) (UniProt P10408); experiment: Assay to Identify E. coli SecA ATPase Inhibitors; assay type: functional; conditions: 30 µM
[2] = biological target: T1, Ubiquitin-activating enzyme e1, putative (Leishmania donovani (strain BPK282A1)) (UniProt E9BSI1); experiment: Leishmania donovani Ubiquitin Activating Enzyme (LdE1); assay type: functional; conditions: 30 µM
T1 sequence (whole entry): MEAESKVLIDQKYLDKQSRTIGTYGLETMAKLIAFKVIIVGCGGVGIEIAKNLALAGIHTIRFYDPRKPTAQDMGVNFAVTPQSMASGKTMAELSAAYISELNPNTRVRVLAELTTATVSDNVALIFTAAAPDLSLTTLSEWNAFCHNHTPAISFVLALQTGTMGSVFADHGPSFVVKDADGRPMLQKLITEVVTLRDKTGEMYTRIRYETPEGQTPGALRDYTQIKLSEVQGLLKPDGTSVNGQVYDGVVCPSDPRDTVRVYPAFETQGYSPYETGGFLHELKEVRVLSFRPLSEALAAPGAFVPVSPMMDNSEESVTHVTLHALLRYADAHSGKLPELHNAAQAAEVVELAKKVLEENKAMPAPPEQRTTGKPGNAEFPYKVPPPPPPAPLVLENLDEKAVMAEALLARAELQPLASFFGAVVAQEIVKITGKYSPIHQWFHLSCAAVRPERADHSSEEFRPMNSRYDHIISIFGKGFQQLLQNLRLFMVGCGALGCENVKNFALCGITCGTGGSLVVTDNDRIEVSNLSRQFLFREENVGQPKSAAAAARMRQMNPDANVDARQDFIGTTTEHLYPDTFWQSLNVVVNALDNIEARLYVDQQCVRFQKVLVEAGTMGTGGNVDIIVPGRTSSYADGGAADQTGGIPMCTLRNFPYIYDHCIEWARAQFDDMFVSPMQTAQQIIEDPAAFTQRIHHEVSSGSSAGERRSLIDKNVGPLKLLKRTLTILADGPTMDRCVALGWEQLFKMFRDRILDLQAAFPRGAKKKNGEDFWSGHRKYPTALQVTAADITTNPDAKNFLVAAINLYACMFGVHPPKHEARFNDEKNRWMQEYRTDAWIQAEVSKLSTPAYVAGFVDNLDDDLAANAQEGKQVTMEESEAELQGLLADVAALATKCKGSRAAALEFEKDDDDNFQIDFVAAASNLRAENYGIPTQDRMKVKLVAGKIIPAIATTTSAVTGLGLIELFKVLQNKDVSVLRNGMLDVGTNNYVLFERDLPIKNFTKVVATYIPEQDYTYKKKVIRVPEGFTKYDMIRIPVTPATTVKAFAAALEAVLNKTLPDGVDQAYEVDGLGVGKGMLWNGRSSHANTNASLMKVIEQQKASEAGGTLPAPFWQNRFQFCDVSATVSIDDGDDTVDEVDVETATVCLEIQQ

[3] = biological target: AMP-activated protein kinase, AMPK (Homo sapiens) (UniProt P54646+O43741+P54619+Q9UGJ0+Q9Y478+Q13131+Q9UGI9); experiment: AMP-dependent Kinase enzyme assay. An in vitro enzyme assay that detects ADP turnover that is directly proportional to AMPK activity. This uses naive AMPK that is activated during the assay with MK-8722; assay type: functional; conditions: 30 µM
[4] = biological target: Sialic acid-binding Ig-like lectin 9 (Homo sapiens) (UniProt Q9Y336); experiment: Hs-Siglec9 ALPHAscreen SOP 20170721; conditions: 10 µM
[5] = test system: Trypanosoma cruzi; experiment: Trypanosoma cruzi phosphomannomutase and mannose-1-phosphate guanylyltransferase assay; assay type: functional; conditions: 10 µM
[6] = biological target: T2, Arginase-2, mitochondrial (Homo sapiens) (UniProt P78540); experiment: in vitro enzyme assay to detect the production of urea directly proportional to the activity of Arginase II; assay type: functional; conditions: 33.3 µM; further: in the data most compounds retested in dose-response had high values
T2 sequence (whole entry): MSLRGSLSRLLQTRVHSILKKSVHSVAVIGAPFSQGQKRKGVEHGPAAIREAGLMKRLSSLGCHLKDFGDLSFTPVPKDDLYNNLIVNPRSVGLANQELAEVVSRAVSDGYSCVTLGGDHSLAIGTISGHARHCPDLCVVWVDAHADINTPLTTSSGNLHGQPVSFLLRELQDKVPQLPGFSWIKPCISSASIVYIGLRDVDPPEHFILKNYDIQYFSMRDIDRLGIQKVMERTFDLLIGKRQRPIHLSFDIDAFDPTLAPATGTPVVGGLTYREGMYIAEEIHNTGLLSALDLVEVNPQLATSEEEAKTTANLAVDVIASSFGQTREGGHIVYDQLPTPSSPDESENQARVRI

[7] = biological target: T3, Proteasome subunit beta (Trypanosoma cruzi) (UniProt O96673); experiment: Trypanosoma cruzi proteasome chymotrypsin-like activity (TcProtChymo) assay.; further: in the data most compounds retested in dose-response had high values; assay type: functional; conditions: 9.37 µM
T3 sequence (whole entry): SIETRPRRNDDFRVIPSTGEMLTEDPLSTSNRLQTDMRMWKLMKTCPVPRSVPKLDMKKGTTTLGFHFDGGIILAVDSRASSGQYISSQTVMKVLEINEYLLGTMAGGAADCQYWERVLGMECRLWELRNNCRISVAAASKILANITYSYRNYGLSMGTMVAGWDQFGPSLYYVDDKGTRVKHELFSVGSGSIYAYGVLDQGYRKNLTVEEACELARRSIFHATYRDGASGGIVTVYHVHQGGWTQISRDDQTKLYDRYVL

[8] = species on record: Homo sapiens; experiment: To identify inhibition of the IFN signalling (Jak-Stat) pathway via expression of an eGFP reporter gene under the control of an IFN-stimulated response element (ISRE) containing MxA promoter.; assay type: functional; conditions: 30 µM
[9] = biological target: T4, Tyrosyl-tRNA synthetase, putative (Trypanosoma cruzi (strain CL Brener)) (UniProt Q4DSP6); experiment: Trypanosoma cruzi tyrosyl tRNA synthetase (TcYRS) _High Tyrosine SOP; assay type: functional; conditions: 30 µM; further: in the data most compounds retested in dose-response had high values
T4 sequence (whole entry): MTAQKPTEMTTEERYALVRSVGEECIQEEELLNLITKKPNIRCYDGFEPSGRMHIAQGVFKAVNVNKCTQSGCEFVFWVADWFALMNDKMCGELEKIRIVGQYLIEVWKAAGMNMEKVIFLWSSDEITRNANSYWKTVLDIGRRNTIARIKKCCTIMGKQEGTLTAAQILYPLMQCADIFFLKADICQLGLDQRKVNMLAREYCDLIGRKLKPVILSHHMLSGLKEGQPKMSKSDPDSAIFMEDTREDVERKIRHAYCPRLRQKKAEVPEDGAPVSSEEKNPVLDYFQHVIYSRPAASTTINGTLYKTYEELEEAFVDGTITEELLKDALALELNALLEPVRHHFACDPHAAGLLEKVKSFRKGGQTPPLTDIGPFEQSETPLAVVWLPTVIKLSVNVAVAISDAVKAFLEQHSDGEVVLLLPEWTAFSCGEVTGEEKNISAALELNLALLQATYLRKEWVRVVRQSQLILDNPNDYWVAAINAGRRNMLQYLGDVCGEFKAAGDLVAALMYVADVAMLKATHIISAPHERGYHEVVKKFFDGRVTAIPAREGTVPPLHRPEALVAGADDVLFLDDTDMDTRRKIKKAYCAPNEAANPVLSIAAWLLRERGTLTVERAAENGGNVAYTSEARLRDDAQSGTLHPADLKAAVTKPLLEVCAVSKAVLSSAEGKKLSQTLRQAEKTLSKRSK

[10] = biological target: T4, Tyrosyl-tRNA synthetase, putative (Trypanosoma cruzi (strain CL Brener)); experiment: Trypanosoma cruzi tyrosyl tRNA synthetase (TcYRS) SOP; assay type: functional; conditions: 30 µM
[11] = biological target: Chromo domain-containing protein 1 (Saccharomyces cerevisiae (strain ATCC 204508 / S288c) (Baker's yeast)) (UniProt P32657); experiment: ScCHD-1 Enzyme Inhibition Assay; assay type: functional; conditions: 30 µM; further: in the data most compounds retested in dose-response had high values
Sequence of Chromo domain-containing protein 1 (Saccharomyces cerevisiae (strain ATCC 204508 / S288c) (Baker's yeast)) (P32657 whole entry, the tested form may be a part): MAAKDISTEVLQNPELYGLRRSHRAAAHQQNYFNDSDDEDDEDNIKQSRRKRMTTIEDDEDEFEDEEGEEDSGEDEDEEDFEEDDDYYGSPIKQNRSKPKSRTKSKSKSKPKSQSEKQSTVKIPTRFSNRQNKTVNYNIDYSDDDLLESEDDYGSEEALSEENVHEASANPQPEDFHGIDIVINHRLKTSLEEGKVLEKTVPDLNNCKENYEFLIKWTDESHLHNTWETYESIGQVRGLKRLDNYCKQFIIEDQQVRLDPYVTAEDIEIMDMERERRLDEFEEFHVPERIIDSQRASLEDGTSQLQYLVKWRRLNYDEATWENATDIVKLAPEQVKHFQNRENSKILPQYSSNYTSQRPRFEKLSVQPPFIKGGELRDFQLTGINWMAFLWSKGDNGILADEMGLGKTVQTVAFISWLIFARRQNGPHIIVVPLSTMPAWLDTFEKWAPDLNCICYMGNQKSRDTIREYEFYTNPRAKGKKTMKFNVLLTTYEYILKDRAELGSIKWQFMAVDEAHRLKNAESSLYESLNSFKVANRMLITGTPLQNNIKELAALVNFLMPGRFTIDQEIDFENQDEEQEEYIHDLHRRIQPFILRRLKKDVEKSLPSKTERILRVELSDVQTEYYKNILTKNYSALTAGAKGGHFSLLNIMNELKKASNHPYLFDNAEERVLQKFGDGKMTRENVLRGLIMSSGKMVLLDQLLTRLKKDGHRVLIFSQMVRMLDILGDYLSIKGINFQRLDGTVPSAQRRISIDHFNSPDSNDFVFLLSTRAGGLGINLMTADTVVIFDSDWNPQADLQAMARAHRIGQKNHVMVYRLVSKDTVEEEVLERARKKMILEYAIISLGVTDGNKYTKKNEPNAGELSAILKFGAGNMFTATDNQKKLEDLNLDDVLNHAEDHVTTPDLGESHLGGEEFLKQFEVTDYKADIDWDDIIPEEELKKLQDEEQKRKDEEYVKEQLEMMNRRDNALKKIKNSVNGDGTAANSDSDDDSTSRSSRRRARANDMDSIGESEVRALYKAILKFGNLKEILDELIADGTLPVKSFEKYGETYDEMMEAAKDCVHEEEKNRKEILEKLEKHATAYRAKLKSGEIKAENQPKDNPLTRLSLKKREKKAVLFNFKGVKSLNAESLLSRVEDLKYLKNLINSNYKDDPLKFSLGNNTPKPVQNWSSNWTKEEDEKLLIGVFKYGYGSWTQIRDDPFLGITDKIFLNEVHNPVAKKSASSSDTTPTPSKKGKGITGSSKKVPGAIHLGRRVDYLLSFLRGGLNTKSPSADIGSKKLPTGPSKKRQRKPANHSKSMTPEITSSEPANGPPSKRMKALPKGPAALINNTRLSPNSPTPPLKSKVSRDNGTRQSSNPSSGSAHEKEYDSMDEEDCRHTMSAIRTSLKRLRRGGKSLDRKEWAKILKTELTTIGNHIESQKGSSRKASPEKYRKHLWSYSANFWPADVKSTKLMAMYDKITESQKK

Sequence of Protein translocase subunit SecA (Escherichia coli (strain K12)) (P10408 whole entry): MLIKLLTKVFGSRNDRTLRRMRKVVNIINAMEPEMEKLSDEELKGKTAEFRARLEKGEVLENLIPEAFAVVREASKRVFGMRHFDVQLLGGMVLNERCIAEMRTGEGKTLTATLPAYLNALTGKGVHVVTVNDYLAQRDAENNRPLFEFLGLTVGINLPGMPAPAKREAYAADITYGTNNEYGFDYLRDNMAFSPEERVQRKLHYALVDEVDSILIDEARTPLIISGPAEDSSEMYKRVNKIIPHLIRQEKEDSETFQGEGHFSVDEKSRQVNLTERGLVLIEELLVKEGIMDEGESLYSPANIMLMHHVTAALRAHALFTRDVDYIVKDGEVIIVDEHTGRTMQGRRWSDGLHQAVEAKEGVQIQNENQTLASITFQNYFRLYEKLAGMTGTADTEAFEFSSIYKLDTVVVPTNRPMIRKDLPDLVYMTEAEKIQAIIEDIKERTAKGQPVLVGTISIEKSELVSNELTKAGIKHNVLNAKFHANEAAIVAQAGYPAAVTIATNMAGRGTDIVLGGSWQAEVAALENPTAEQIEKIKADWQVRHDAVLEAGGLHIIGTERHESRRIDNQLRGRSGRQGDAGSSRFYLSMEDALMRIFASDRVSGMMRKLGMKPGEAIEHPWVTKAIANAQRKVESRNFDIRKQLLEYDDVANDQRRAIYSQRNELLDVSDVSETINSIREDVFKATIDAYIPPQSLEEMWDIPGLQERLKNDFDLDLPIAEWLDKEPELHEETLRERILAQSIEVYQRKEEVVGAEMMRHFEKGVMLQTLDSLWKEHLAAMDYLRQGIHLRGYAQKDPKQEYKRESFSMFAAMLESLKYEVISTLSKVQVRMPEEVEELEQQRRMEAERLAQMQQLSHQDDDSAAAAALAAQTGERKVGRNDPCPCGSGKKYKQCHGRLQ
Sequence of Sialic acid-binding Ig-like lectin 9 (Homo sapiens) (Q9Y336 whole entry): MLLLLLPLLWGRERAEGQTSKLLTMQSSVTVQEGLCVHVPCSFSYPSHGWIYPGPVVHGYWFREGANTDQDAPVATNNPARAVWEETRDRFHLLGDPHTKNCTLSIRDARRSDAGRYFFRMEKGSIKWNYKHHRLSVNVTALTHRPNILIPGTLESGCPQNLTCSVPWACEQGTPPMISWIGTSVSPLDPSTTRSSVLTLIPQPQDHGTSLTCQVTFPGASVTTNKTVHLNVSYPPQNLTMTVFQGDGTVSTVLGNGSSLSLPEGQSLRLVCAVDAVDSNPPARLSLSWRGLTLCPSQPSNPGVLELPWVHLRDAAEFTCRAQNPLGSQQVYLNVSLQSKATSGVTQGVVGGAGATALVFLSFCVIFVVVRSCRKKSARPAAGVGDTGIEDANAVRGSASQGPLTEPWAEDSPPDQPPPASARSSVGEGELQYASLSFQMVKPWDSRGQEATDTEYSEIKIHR

SMILES	Percent Effect [1] [%]	Percent Effect [2] [%]	Percent Effect [3] [%]	Percent Effect [4] [%]	Percent Effect [5] [%]	Percent Effect [6] [%]	Percent Effect [7] [%]	Percent Effect [8] [%]	Percent Effect [9] [%]	Percent Effect [10] [%]	Percent Effect [11] [%]
COc1ccc2c(ccn2CCC(=O)O)c1	-6.14	4	-3.9	-8.49	-8.45	-7.22	6.1	21.8	3.17	-5.13	-7.85
Cc1nn(C)c(Cl)c1CNCc1cccnc1N1CCOCC1	-8.75	21.1	-0.469	-3.82	0.682	-3.55	21	3.88	9.57	18.2	-6.81
CN(C)S(=O)(=O)c1ccc(CN2CCCC2CO)o1 (configuration not stated)	-4.59	0	-2.33	10.6	-0.84	-2.88	-3.3	11.2	4.43	3.7	1.24
O=C1[C@H]2CC[C@H](CN(C3CSCCSC3)C2)N1Cc1cscn1	-0.514	2.74	6.23	4.75	-8.53	-1.2	18.4	8.4	8.33	16.1	1.67
Cn1c(Cn2ccnc2)nnc1C1CCN(C(=O)C2(C)CC2)CC1	-1.61	11	-0.77	4.51	-2.98	-4.39	21	17	5.21	18.5	-5.12
CCCc1noc(CCC(=O)N2CCCC2c2ccsc2)n1 (configuration not stated)	-3.59	-55.7	0.791	6.07	1.6	-2.28	-0.409	-2.86	-2.46	-1.27	-4.16
CCN(C(=O)CCCOc1ccccc1F)c1ccncc1	-5.32	18.4	-2.56	5.73	5.36	-20.1	10.1	11.9	5.32	7.79	-5.44
Clc1cc(CN2CCCC2Cn2cncn2)c2ncccc2c1 (configuration not stated)	-4.67	2.7	-1.32	-0.586	-2.88	-12.4	3.95	-0.129	2.97	6.1	-2.39
CC(C)NC(=O)[C@@H]1CCO[C@@H]2CCN(c3ncccn3)C[C@H]21	-6.07	16	-1.13	0.524	0.579	-45	4.1	-11	8.33	10	-7.2
CC(NC(=O)Cn1cccn1)c1ccc2c(c1)OCCCO2 (configuration not stated)	-2.38	28.6	20.8	1.54	6.55	3.92	10.1	32.9	8.74	14.6	-16.5
CCn1c(N)nc2cc(C(=O)NCc3ccccc3Cl)cnc21	-5.22	8.22	1.39	-1.08	-0.196	5.91	14.9	5.03	7.53	17.5	-4.29
Cc1noc(C(C)C)c1C(=O)N1CCOCC1CC(=O)c1ccco1 (configuration not stated)	-0.641	0	17.2	-3.82	0.487	1.18	7.38	-20.2	-2.13	-7.79	-0.46
CC(C)OCCCNC(=O)c1ccc(-c2ccco2)[nH]c1=O	-4.6	10.8	60.2	-6.26	-7.83	-1.6	10.1	12.9	6.4	11.1	-5.48
Cn1cc(N2CC3(CCN(S(=O)(=O)C4CC4)C3)CC2=O)cn1 (configuration not stated)	-2.73	18.7	-7.51	-0.00481	3.09	-11.3	10.6	-1.37	7.29	27.5	-13.5
Cc1ccc(CC2CCCN2CC(=O)NCc2ccccn2)cc1 (configuration not stated)	-7.47	-5.26	-11.2	3.27	-1.66	2.37	8.53	-4.78	7.45	13	-2.14
Cc1nc(C)n(CC2CCCN2CCc2cccs2)n1 (configuration not stated)	-2.28	15.8	3.79	-4.64	7.89	-2.68	25.4	10.2	13.2	-7.32	-11.4
COc1cccc(CC(=O)N2CCc3ncnc(NC(C)C)c3CC2)c1	-5.16	-18.9	0.899	-4.76	-3.42	-0.319	7.38	12.2	3.24	7.69	0.23
COc1ccccc1CNC(=O)N1CCCC(NS(C)(=O)=O)C1 (configuration not stated)	-6.57	-15.6	-5.52	-17.1	-3.82	-2.74	12.8	24	-25.7	7.06	-22.9
O=C(Nc1nc2c(s1)CN(S(=O)(=O)C1CC1)CC2)c1c(F)cccc1F	-3.34	0	17.1	-7.6	-4.11	2.27	9.41	30.1	3.23	7.5	-4.6
Cn1ncc2c1CCCC2NCc1cc(Br)cs1 (configuration not stated)	-0.998	13	0.777	-1.41	3.82	2.74	21.4	5.32	7.62	11.8	-8.68
CCNC(=O)CN1CCCN(C(=O)C2CCCc3[nH]ncc32)CC1 (configuration not stated)	-3.9	8.11	-2.94	6.84	1.66	5.21	5.75	-11.9	3.23	8.64	-4.21
O=S(=O)(CCN1CCOC(Cn2cncn2)C1)c1ccccc1 (configuration not stated)	-1.18	5.41	-4.67	12.3	3.81	2.23	-0.0858	-5.62	0	3.7	-11.6
